Assay [1] in a line: compounds altering viability of human ES cells (AID 493140).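 Further: cells exposed to compounds for four days before counting.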 The conditions noted are these: human embryonic stem cell survival screen; stronger effect = higher value.
Assay [2] can be described thus: liver-stage malaria parasite load reduction – cell-based, known kinase inhibitor set, luminescence, hepatoma host viability (AID 624392).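 Further: infected cells incubated roughly two days before readout.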 The conditions noted are these: Plasmodium liver stage in hepatoma cells, luciferase luminescence, concentration not given here; liver cell % of control: measured here: host liver cell viability; parasite % of control: stronger effect = lower value.

For assay [3], the target named is ATP-dependent translocase ABCB1 (Homo sapiens) (UniProt P08183). Briefly: P-glycoprotein substrate transport blockade – cell-based (AID 377; in the data active means fluorescence slope change above about 50%). The conditions noted are these: MDR1-expressing cells, fluorescent substrate accumulation slope; stronger effect = higher value; concentration not given here.
A short description of assay [4]: chitosan synthesis blockers in C. neoformans – flow cytometry, Cibacron Brilliant Red staining (AID 1347148).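 Further: compound exposure lasted three days at 37 degrees C.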 Conditions: Cryptococcus neoformans chitosan, stronger effect = lower value; at 10 µM unless noted. For orientation: A flow cytometer gives signals particle by particle.
A short description of assay [5]: growth inhibition, single agents and combos, LFS_MB_2R, cell-based, cisplatin combos, synergistic combos for chromothripsis tumors (AID 1671457; in the data active means inhibition above about 80%;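 further: cells exposed to compound for four days before readout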). Conditions: LFS_MB_2R medulloblastoma cells, stronger effect = higher value.
The nature of assay [6]: UWB1.289_BRCA1 ovarian cancer growth, cell-based, BGB or cisplatin combinations (AID 1671459; in the data active means inhibition above about 80%). Conditions: UWB1.289 BRCA1 ovarian carcinoma, drug combinations, stronger effect = higher value.
The nature of assay [7]: drug combination toxicity in non-malignant astrocytes – cell-based, BGB or cisplatin IC20 combos, cytotoxicity control for chromothriptic childhood tumor combination screen (AID 1671460; in the data active means inhibition above about 80%;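 further: cells exposed to compounds for 96 hours before viability readout; 0% = vehicle and 100% = killing control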). Conditions: Human astrocytes, viability inhibition, drug combinations, at 0.5 µM, stronger effect = higher value.
Assay [8] has as its target Mitogen-activated protein kinase 7 (Homo sapiens) (UniProt Q13164). Briefly: Gal4-ERK5 driven luciferase induction – cell-based, HTS, primary screen (AID 1508626;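 active means luciferase signal above three times the same-plate solvent-only control wells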;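 further: luciferase driven by Gal4-ERK5 fusion binding five Gal4 sites before minimal TATA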). Conditions: HeLa Gal4-ERK5 transactivation, 18 h, at 5 µM, stronger effect = higher value.
The mark [9] stands for this setting: measured here: combination with cisplatin, at 0.5 µM.
Where [10] appears, read: measured here: combination with cisplatin, at 5 µM.
Setting [11] is: BGB combination, concentration series, at 5 µM.
The mark [12] stands for this setting: cisplatin combination, concentration series, at 5 µM.
Where [13] appears, read: measured here: combo with BGB IC20.
[14] abbreviates: measured here: combo with cisplatin IC20.

Values joined by “and” are separate entries in the source; they are usually repeats but may differ in a detail not shown here. Equal entries are not always repeated. Inconclusive results are not listed. Active and inactive are the calls of the source. Unless noted, how the calls were made is not given here.

Chain of ATP-dependent translocase ABCB1 (Homo sapiens) (P08183 whole entry, looked up): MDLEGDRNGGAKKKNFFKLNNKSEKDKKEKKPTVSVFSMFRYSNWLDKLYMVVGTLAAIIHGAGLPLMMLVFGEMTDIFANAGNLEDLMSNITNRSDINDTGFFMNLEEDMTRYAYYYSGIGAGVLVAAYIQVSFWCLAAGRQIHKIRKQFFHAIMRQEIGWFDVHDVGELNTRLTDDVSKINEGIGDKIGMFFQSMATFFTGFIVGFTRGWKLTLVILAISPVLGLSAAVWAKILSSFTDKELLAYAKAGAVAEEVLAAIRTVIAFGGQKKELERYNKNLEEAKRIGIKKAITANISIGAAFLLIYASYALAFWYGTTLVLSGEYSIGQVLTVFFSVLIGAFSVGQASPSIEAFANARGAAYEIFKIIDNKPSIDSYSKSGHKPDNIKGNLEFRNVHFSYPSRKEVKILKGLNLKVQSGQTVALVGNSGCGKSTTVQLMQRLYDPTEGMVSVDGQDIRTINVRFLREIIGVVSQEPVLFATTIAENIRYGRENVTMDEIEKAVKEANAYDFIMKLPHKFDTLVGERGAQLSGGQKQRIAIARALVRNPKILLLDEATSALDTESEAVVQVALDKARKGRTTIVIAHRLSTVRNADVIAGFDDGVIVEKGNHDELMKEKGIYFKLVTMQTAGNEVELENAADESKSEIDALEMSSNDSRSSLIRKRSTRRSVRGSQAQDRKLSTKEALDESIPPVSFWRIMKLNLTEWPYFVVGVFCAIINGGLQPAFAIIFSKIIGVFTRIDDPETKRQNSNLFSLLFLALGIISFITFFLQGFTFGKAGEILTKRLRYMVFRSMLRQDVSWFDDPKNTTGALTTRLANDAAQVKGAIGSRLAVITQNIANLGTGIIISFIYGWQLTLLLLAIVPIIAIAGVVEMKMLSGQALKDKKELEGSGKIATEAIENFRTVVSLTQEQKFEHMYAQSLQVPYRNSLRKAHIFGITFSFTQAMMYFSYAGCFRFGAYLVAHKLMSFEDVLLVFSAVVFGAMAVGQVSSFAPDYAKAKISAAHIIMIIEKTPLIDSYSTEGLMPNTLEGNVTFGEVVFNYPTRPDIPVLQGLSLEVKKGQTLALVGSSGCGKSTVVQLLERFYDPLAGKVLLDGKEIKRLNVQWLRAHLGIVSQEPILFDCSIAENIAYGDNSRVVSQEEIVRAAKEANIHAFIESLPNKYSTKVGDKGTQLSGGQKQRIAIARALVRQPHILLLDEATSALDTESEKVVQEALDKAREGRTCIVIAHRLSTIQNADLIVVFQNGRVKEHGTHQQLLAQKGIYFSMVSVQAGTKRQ
Chain of Mitogen-activated protein kinase 7 (Homo sapiens) (Q13164 whole entry, looked up, the tested form may be a part): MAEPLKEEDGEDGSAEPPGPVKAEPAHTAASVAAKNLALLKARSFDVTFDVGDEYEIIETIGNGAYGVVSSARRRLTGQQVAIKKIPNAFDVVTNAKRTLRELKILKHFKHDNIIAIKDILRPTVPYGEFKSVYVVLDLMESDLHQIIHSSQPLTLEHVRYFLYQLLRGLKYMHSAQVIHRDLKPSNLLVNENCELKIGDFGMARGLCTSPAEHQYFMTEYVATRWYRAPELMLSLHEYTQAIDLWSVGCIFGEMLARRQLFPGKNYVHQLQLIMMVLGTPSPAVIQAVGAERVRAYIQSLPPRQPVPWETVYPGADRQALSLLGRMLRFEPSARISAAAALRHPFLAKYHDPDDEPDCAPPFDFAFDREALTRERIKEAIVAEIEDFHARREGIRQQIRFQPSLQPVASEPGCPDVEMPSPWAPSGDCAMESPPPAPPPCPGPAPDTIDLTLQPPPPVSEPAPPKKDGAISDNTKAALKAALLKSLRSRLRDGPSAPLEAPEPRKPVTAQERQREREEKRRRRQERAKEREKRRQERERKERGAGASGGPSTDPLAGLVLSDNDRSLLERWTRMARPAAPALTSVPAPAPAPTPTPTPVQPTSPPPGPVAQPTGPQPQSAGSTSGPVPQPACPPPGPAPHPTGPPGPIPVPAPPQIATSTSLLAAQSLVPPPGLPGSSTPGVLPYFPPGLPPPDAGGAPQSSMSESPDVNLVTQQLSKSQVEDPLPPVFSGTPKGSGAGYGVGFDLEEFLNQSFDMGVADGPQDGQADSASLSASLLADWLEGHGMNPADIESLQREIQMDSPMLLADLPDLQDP

As to `CN1CCCN=C1/C=C/c1cccs1`, the survival in assay [1] was 25.8 (inactive).

Take `C=CC(=O)Nc1cc2c(Nc3ccc(F)c(Cl)c3)ncnc2cc1OCCCN1CCOCC1`: in assay [2], the liver cell % of control was 85.5% and 77.3% and 90.4%; the parasite % of control is 36.7% (inactive) and 39.4% (inactive) and 33.2% (inactive).

Turning to `Cc1ccc(Nc2nccc(N(C)c3ccc4c(C)n(C)nc4c3)n2)cc1S(N)(=O)=O`, in assay [2], the liver cell % of control was 87.8% and 92.8% and 108%; the parasite % of control was 30.2% (inactive) and 10.9% (inactive) and 16.3% (inactive).

With `Clc1ccc(C(Cn2ccnc2)OCc2c(Cl)cccc2Cl)c(Cl)c1` (stereo not drawn), the fluorescence slope change in assay [3] was 107% (active). Moreover, the survival in assay [1] is 13.2 (inactive).

With `N=C(N)c1ccc2cc(OC(=O)c3ccc(N=C(N)N)cc3)ccc2c1`, the fold fluorescence in assay [4] is 12.2 [at 143.9 µM] (inactive).

With `CC1=C(C)C(=O)C(CCCCC#CCCCC#CCO)=C(C)C1=O`, in assay [4], the fold fluorescence is 9.55 [at 153.2 µM] (inactive).

Turning to `C[C@@H]1C[C@H]2[C@@H]3CCC4=CC(=O)C=C[C@]4(C)[C@@]3(Cl)[C@@H](O)C[C@]2(C)[C@@]1(OC(=O)c1ccco1)C(=O)CCl`, the fluorescence slope change in assay [3] is 21.4% (inactive). Also, the survival in assay [1] was 4.67 (inactive).

As for `C#Cc1cccc(Nc2ncnc3cc(OCCOC)c(OCCOC)cc23)c1`, in assay [2], the liver cell % of control was 94.7% and 95% and 97.1%; the parasite % of control is 281% (inactive) and 87% (inactive) and 63.1% (inactive).

As a reminder, the inhibition is the drop in the measured response relative to a control, in per cent. On to `CCOC(=O)Nc1ccc(NCc2ccc(F)cc2)nc1N`, for which the inhibition was -26.1% (inactive) in assay [5] (at 0.5 µM); -30.1% in assay [5] (setting [9]); -38% in assay [5] (setting [10]); -6.96% in assay [6] (setting [11]); -1.39% (inactive) in assay [6] (at 0.5 µM); 8.03% in assay [6] (setting [12]). The inhibition in assay [7] was 3.76% (inactive); in assay [7] (setting [13]) it was 6.16%; in assay [7] (setting [14]), 13.9%.

Consider `O=c1[nH]c(=O)n([C@H]2C[C@H](O)[C@@H](CO)O2)cc1C(F)(F)F`, for which the luciferase signal in assay [8] was 36 AU (inactive). The inhibition was -13.5% (inactive) in assay [5] (at 0.5 µM); -15.3% in assay [5] (setting [9]); -85.8% in assay [5] (setting [10]); 3.66% in assay [6] (setting [11]); -12.4% (inactive) in assay [6] (at 0.5 µM); 9.54% in assay [6] (setting [12]). Also, the results for the inhibition in assay [7], in assay [7] (setting [13]) and in assay [7] (setting [14]) were -1.16% (inactive), 5.49% and -19.9%, respectively.

In the case of `O=c1[nH]c(=O)n([C@H]2C[C@H](O)[C@@H](CO)O2)cc1Br`, the inhibition was -21.2% (inactive) in assay [5] (at 0.5 µM); -22.2% in assay [5] (setting [9]); -17.4% in assay [5] (setting [10]); 35.6% in assay [6] (setting [11]); 9.43% (inactive) in assay [6] (at 0.5 µM); 29% in assay [6] (setting [12]). Further, the inhibition in assay [7] is 11% (inactive); in assay [7] (setting [13]), 6.3%; in assay [7] (setting [14]) it was 12.5%.

Take `CC(=O)Oc1cc(C(F)(F)F)ccc1C(=O)O`: the survival in assay [1] is 9.25 (inactive).

Regarding `OCCN1CCN(CC/C=C2/c3ccccc3Sc3ccc(C(F)(F)F)cc32)CC1`, the fluorescence slope change in assay [3] was 77.6% (active). Moreover, the survival in assay [1] is 3.17 (inactive).

With `CCCCCCCCCCCCCCC[C@H](O)[C@@H](N)CO`, in assay [1], the survival was 80 (inactive). Also, the fold fluorescence in assay [4] is 7.01 (inactive).

As to `C(=C\c1ccccc1)/CN1CCN(C(c2ccccc2)c2ccccc2)CC1`, the fluorescence slope change in assay [3] is 102% (active). The survival in assay [1] is 11.3 (inactive).
